Test results published in PubChem BioAssay (NCI).
Where “and” joins values, the source holds several entries; their conditions need not be identical. Equal values may be shown once. The panel holds about 83,000 compounds, 20% with a hit somewhere; the sample as a whole holds those more often.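 Interpretation: 100, growth as untreated; towards 0, rising growth inhibition; 0, no net growth; 0 to -100, cell death. Compounds scoring below 10 were considered active.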 Calls of active or inactive are those of the source.

Tests used:
Test in all cases: NCI-60 one-dose screen, 48 h (100 = growth as untreated, 0 = no growth, -100 = all killed)
Settings in all cases: 10 µM unless noted
SR leukemia = test system: SR leukemia
RPMI-8226 leukemia = test system: RPMI-8226 leukemia
OVCAR-8 ovarian = test system: OVCAR-8 ovarian
OVCAR-5 ovarian = test system: OVCAR-5 ovarian
OVCAR-4 ovarian = test system: OVCAR-4 ovarian
SK-OV-3 ovarian = test system: SK-OV-3 ovarian
IGROV1 ovarian = test system: IGROV1 ovarian
OVCAR-3 ovarian = test system: OVCAR-3 ovarian
HS 578T breast = test system: HS 578T breast
NCI/ADR-RES ovarian = test system: NCI/ADR-RES ovarian

Measured: growth

COc1ccc(-c2c[nH]c(C(=O)O)c2-c2cc(OC)c(OC)c(OC)c2)cc1
active: OVCAR-3 ovarian -2.04% | HS 578T breast 9.64%
inactive: SR leukemia 18.7% | RPMI-8226 leukemia 36% | OVCAR-8 ovarian 51.4% | OVCAR-5 ovarian 80.6% | OVCAR-4 ovarian 49.9% | SK-OV-3 ovarian 53.2% | IGROV1 ovarian 54.8% | NCI/ADR-RES ovarian 24.2%

O=c1c(/C=C/c2ccco2)nnc2sc(Nc3ccc(Cl)cc3)nn12
inactive: SR leukemia 96% | RPMI-8226 leukemia 101% | OVCAR-8 ovarian 101% | OVCAR-5 ovarian 97.1% | OVCAR-4 ovarian 90.7% | SK-OV-3 ovarian 86.4% | IGROV1 ovarian 68.8% | OVCAR-3 ovarian 106% | HS 578T breast 91% | NCI/ADR-RES ovarian 102%

Cc1nc(-n2[nH]c(=O)ccc2=O)sc1N=Nc1ccccc1
inactive: SR leukemia 105% | RPMI-8226 leukemia 100% | OVCAR-8 ovarian 103% | OVCAR-5 ovarian 100% | OVCAR-4 ovarian 104% | SK-OV-3 ovarian 103% | IGROV1 ovarian 95.5% | OVCAR-3 ovarian 114% | HS 578T breast 95.5% | NCI/ADR-RES ovarian 108%

Cc1ccc(S(=O)(=O)OC[C@@]2(C)CC[C@]3(C)CC[C@]4(C)C(=CC[C@@H]5[C@@]6(C)CCCNC(C)(C)[C@@H]6CC[C@]54C)[C@@H]3C2)cc1
inactive: SK-OV-3 ovarian 75.2%
active: SR leukemia -39.3% | RPMI-8226 leukemia -57.8% | OVCAR-8 ovarian -50.2% | OVCAR-5 ovarian -84% | OVCAR-4 ovarian -78.5% | IGROV1 ovarian -84.9% | OVCAR-3 ovarian -95.8% | HS 578T breast -20% | NCI/ADR-RES ovarian -65.8%

CC/C=C\C/C=C\C[C@H](O)C/C=C1/C(=O)C=C[C@@H]1C/C=C\CCCC(=O)OC
inactive: OVCAR-5 ovarian 11% | OVCAR-4 ovarian 28.2% | SK-OV-3 ovarian 24.2% | HS 578T breast 32.6% | NCI/ADR-RES ovarian 12.1%
active: SR leukemia 0.0807% | RPMI-8226 leukemia -8.73% | OVCAR-8 ovarian 7.41% | IGROV1 ovarian -28.9% | OVCAR-3 ovarian -40.1%

COc1ccccc1/C=C1\COc2ccc(O)c(O)c2C1=O
active: SR leukemia 8.02% | RPMI-8226 leukemia -19.3% | OVCAR-8 ovarian 9.04% | IGROV1 ovarian 6.74% | OVCAR-3 ovarian -11.8% | NCI/ADR-RES ovarian 3.53%
inactive: OVCAR-5 ovarian 28.3% | OVCAR-4 ovarian 28.1% | SK-OV-3 ovarian 60.3% | HS 578T breast 10.4%

Nc1ncc(-c2ccc3ncnc(N4CCc5ccc(Cl)cc54)c3c2)cc1C(F)(F)F
inactive: OVCAR-8 ovarian 25.2% | OVCAR-5 ovarian 12.2% | OVCAR-3 ovarian 10.8% | NCI/ADR-RES ovarian 20.3%
active: SR leukemia -5.75% | RPMI-8226 leukemia -3.24% | OVCAR-4 ovarian 8.43% | SK-OV-3 ovarian 6.83% | IGROV1 ovarian -53.3% | HS 578T breast -14.3%

Cc1nc2sc(C(=O)Nc3cccc(Cl)c3C)c(N)c2cc1C(O)c1ccccc1 (stereo not given)
active: SR leukemia 7.23% | RPMI-8226 leukemia 8.08% | OVCAR-3 ovarian 4.1% | NCI/ADR-RES ovarian 3.99%
inactive: OVCAR-8 ovarian 11.8% | OVCAR-5 ovarian 37.5% | OVCAR-4 ovarian 55.6% | SK-OV-3 ovarian 32.9% | IGROV1 ovarian 21.8% | HS 578T breast 23.4%

O=C(Oc1ccc(CO[N+](=O)[O-])cc1)c1ccccc1
active: SR leukemia -45.7% | RPMI-8226 leukemia -53.1% | OVCAR-8 ovarian -83.7% | OVCAR-5 ovarian -81.2% | OVCAR-4 ovarian -77.1% | SK-OV-3 ovarian -90.4% | IGROV1 ovarian -80.2% | OVCAR-3 ovarian -97% | HS 578T breast -25.1% | NCI/ADR-RES ovarian -82%

CCOC(=O)c1nc2c3ccccc3cnn2c1C(=O)c1ccc(OC)cc1
inactive: SR leukemia 90.6% | RPMI-8226 leukemia 95.6% | OVCAR-8 ovarian 98.2% | OVCAR-5 ovarian 106% | OVCAR-4 ovarian 89.4% | SK-OV-3 ovarian 81.6% | IGROV1 ovarian 105% | OVCAR-3 ovarian 110% | HS 578T breast 101% | NCI/ADR-RES ovarian 94.4%

CCN(CC)CCCN1C(=O)c2c(c(C)c3c(oc4cc(OC)ccc43)c2C)C1=O
active: SR leukemia -4.78%
inactive: RPMI-8226 leukemia 91.6% | OVCAR-8 ovarian 17% | OVCAR-5 ovarian 85% | OVCAR-4 ovarian 111% | SK-OV-3 ovarian 129% | IGROV1 ovarian 86.6% | OVCAR-3 ovarian 110% | HS 578T breast 108% | NCI/ADR-RES ovarian 96%

COc1ccc(/C=N/NC(=O)CN2CCN(c3cc4c(cc3F)c(=O)c(C(=O)O)cn4C3CC3)CC2)cc1O
inactive: SR leukemia 80.2% | RPMI-8226 leukemia 92.3% | OVCAR-8 ovarian 95.1% | OVCAR-5 ovarian 108% | OVCAR-4 ovarian 108% | SK-OV-3 ovarian 108% | IGROV1 ovarian 95.5% | OVCAR-3 ovarian 103% | HS 578T breast 96.8% | NCI/ADR-RES ovarian 106%

C/C=C(/C)C(=O)O[C@@H]1CC(C)(C)CC2C34OC(=O)[C@@]21CC[C@@]3(C)[C@]1(C)CCC2C(C)(C)C(=O)CC[C@]2(C)C1C[C@@H]4Cl (stereo not given in full)
inactive: SR leukemia 108% | RPMI-8226 leukemia 91% | OVCAR-8 ovarian 96% | OVCAR-5 ovarian 95.9% | OVCAR-4 ovarian 96.2% | SK-OV-3 ovarian 99.7% | IGROV1 ovarian 96.8% | OVCAR-3 ovarian 115% | HS 578T breast 99.8% | NCI/ADR-RES ovarian 106%

Clc1ccc(Nc2nc(Nc3ccc(Cl)cc3)nc(Nc3ccc(-c4cc(-c5cccc(Cl)c5)on4)cc3)n2)cc1
active: SR leukemia -9.82%
inactive: RPMI-8226 leukemia 87% | OVCAR-8 ovarian 85.5% | OVCAR-5 ovarian 71.4% | OVCAR-4 ovarian 101% | SK-OV-3 ovarian 103% | IGROV1 ovarian 104% | OVCAR-3 ovarian 90.1% | HS 578T breast 105% | NCI/ADR-RES ovarian 84.1%

Nc1ccc(-c2ccc(N)c(Br)c2)cc1Br
inactive: SR leukemia 20.7% | RPMI-8226 leukemia 29% | OVCAR-8 ovarian 59.2% | OVCAR-5 ovarian 63% | OVCAR-4 ovarian 75.5% | SK-OV-3 ovarian 64.4% | IGROV1 ovarian 47% | OVCAR-3 ovarian 51.4% | HS 578T breast 79.5% | NCI/ADR-RES ovarian 29.2%

CN(C)C(=O)c1cc2cnc(Nc3ccc(-c4csc5c(=S)cc(N6CCOCC6)oc45)cc3)nc2n1C1CCCC1
inactive: OVCAR-5 ovarian 17% | OVCAR-4 ovarian 18.5% | SK-OV-3 ovarian 16.4% | OVCAR-3 ovarian 13.6% | NCI/ADR-RES ovarian 14.1%
active: SR leukemia -3.12% | RPMI-8226 leukemia -35.9% | OVCAR-8 ovarian 7.87% | IGROV1 ovarian 8.93% | HS 578T breast 5.04%

Cc1cc(N2CCCCC2)nc(NCc2cc(Nc3ccnc4cc(Cl)ccc34)ccc2F)n1
inactive: SK-OV-3 ovarian 72.6% | IGROV1 ovarian 10.2% | HS 578T breast 14.9%
active: SR leukemia -21.3% | RPMI-8226 leukemia -38.9% | OVCAR-8 ovarian -15% | OVCAR-5 ovarian -42.1% | OVCAR-4 ovarian -4.79% | OVCAR-3 ovarian -79.5% | NCI/ADR-RES ovarian 6.86%

COc1ccc2c(c1)c(-c1nc(-c3c[nH]c4c(Cl)nccc34)cs1)cn2C
inactive: SR leukemia 32.1% | RPMI-8226 leukemia 78% | OVCAR-8 ovarian 95.1% | OVCAR-5 ovarian 57.4% | OVCAR-4 ovarian 34% | SK-OV-3 ovarian 78.6% | IGROV1 ovarian 56.5% | OVCAR-3 ovarian 47.9% | HS 578T breast 87.6% | NCI/ADR-RES ovarian 95.5%

C=C1C(=O)O[C@@H]2[C@H]3[C@H](COC(C)=O)[C@@H](OC(C)=O)C[C@H]3C(=C)[C@@H](O)C[C@@H]12
inactive: SR leukemia 72.6% | RPMI-8226 leukemia 76% | OVCAR-8 ovarian 92.1% | OVCAR-5 ovarian 97.2% | OVCAR-4 ovarian 110% | SK-OV-3 ovarian 108% | IGROV1 ovarian 101% | OVCAR-3 ovarian 80.9% | HS 578T breast 92.4% | NCI/ADR-RES ovarian 98.6%

BrC1=C(Br)C(Br)(Br)C(Br)=C1Br
active: SR leukemia 9.34%
inactive: RPMI-8226 leukemia 20.8% | OVCAR-8 ovarian 62.8% | OVCAR-5 ovarian 97.2% | OVCAR-4 ovarian 104% | SK-OV-3 ovarian 108% | IGROV1 ovarian 98.3% | OVCAR-3 ovarian 104% | HS 578T breast 118% | NCI/ADR-RES ovarian 75.2%

N#C/C(=N\Nc1ccc(Cl)cc1)C(=O)Nc1cc(-c2ccccc2)nn1-c1ccccc1
inactive: SR leukemia 89.4% | OVCAR-8 ovarian 25.6% | OVCAR-5 ovarian 81.6% | OVCAR-4 ovarian 36.8% | SK-OV-3 ovarian 26.4% | IGROV1 ovarian 19.9% | OVCAR-3 ovarian 15.4% | HS 578T breast 47% | NCI/ADR-RES ovarian 29.7%
active: RPMI-8226 leukemia 1.81%

O=C(NNC(=S)Nc1ccccc1)c1ccncc1
inactive: SR leukemia 99.2% | RPMI-8226 leukemia 96.8% | OVCAR-8 ovarian 104% | OVCAR-5 ovarian 107% | OVCAR-4 ovarian 116% | SK-OV-3 ovarian 118% | IGROV1 ovarian 106% | OVCAR-3 ovarian 114% | HS 578T breast 132% | NCI/ADR-RES ovarian 105%

O=C1OCC2=C1C(c1cccc(C(F)(F)F)c1)c1cc3c(cc1N2CCO)OCCO3 (stereo not given)
inactive: SR leukemia 13.3% | RPMI-8226 leukemia 22.2% | OVCAR-8 ovarian 11.4% | OVCAR-5 ovarian 45.9% | OVCAR-4 ovarian 66.3% | SK-OV-3 ovarian 16.1% | IGROV1 ovarian 38% | HS 578T breast 27.8% | NCI/ADR-RES ovarian 22.2%
active: OVCAR-3 ovarian -4.23%

Cc1ccc(S(=O)(=O)OC[C@@]2(C)CC[C@]3(C)CC[C@]4(C)C(=C3C2)C=C[C@@H]2[C@@]3(C)CCCNC(C)(C)[C@@H]3CC[C@]24C)cc1
inactive: OVCAR-5 ovarian 34.8% | SK-OV-3 ovarian 104% | OVCAR-3 ovarian 23.5% | HS 578T breast 83.4%
active: SR leukemia -30.9% | RPMI-8226 leukemia -66% | OVCAR-8 ovarian -65.6% | OVCAR-4 ovarian -40.5% | IGROV1 ovarian -2.07% | NCI/ADR-RES ovarian -19.7%

C=C(c1ccc(C(=O)O)cc1)c1cc2c(cc1C)C(C)(C)CCC2(C)C
2.66% (active) and 61% (inactive): RPMI-8226 leukemia
inactive: SR leukemia 46.1% and 84.9% | OVCAR-8 ovarian 77% and 80.6% | OVCAR-5 ovarian 91% and 79.7% | OVCAR-4 ovarian 95.4% and 86.9% | SK-OV-3 ovarian 88.7% and 77.8% | IGROV1 ovarian 98.9% and 79.8% | OVCAR-3 ovarian 88.8% and 82.6% | HS 578T breast 126% and 68.1% | NCI/ADR-RES ovarian 71.9% and 72.9%
